# Data: PubChem BioAssay (NCATS)
# Inconclusive results are not listed. A number with no mark means an inactive call. Calls of active or inactive are those of the source. Calls come from the whole dose curve; tested in HEK293 reporter line.
# Assay: qHTS for Inhibitors of the Functional Ribonucleoprotein Complex (vRNP) of Lymphocytic Choriomeningitis Arenaviruses (LCMV): Viability assay - alamar blue signal for LCMV Primary Screen (AID 1347085); note: nearly all actives have a fitted effect of over 80% in size
# Details: alamar blue viability counter-screen, LCMV vRNP screen cells; series mostly up to 57.5 µM; activity change, negative = lower viability: at the top concentration
# % is set by controls: 0 for no effect and ±100 for the full control effect.
Compound,"activity change, negative = lower viability",Potency
CC12C=CC(=O)C=C1CCC1C2C(=O)CC2(C)C(=O)CCC12 (stereo not drawn),6.18%,–
C[C@@H]1CC[C@]2(C(=O)O[C@@H]3O[C@H](CO)[C@@H](O)[C@H](O)[C@H]3O)CC[C@]3(C)C(=CCC4[C@@]5(C)C[C@@H](O)[C@H](O)[C@@](C)(C(=O)O[C@@H]6[C@H](O)C[C@@]7(C)C(CC[C@]8(C)C7CC=C7[C@H]9[C@](C(=O)O[C@@H]%10O[C@H](CO)[C@@H](O)[C@H](O)[C@H]%10O)(CC[C@@H](C)[C@@]9(C)O)CC[C@]78C)[C@@]6(CO)C(=O)O)C5CC[C@]43C)[C@@H]2[C@]1(C)O (stereo partly drawn),-2.67%,–
COc1ccc(CC(=O)c2ccc(OC3OC(CO)C(O)C(O)C3O)cc2O)cc1 (stereo not drawn),17%,–
COc1ccc(CCC(=O)O)cc1,-0.0831%,–
CC(C)C(=O)OCCc1ccccc1,-30.3% [at 115 µM],–
CCCCCCCCC(=O)OCC,11.2% [at 115 µM],–
C#CCCC[C@@H]1OC(=O)CNC(=O)C([C@@H](C)CC)NC(=O)[C@@H]2CCCN2C(=O)C([C@@H](C)CC)OC(=O)[C@H](Cc2ccccc2)N(C)C(=O)[C@H](C(C)C)NC(=O)C1(C)C (stereo partly drawn),8.09%,–
CC(C)=CCC1=C(O)[C@](O)(CC=C(C)C)C(=O)C(C(=O)CC(C)C)=C1O,-4.36%,–
CC(=O)Nc1ccccc1O,16.4% [at 115 µM],–
C=C1C[C@@]23CC[C@H]4[C@@](C)(CCC[C@@]4(C)C(=O)O)[C@@H]2CC[C@]1(O)C3,–,inactive
O[C@@H]1CCN2Cc3ccccc3N=C12,11.2%,–
CC1C(=O)OC2CCN3CC=C(COC(=O)C(C)(O)C1(C)O)C23 (stereo not drawn),-1.75%,–
C=C1C2CC[C@]3(CCC4[C@@]5(C)CCC[C@@]4(CN(CCO)C5)[C@@H]3C2)[C@@H]1O (stereo partly drawn),-0.81%,–
